Compound activity deposited in PubChem BioAssay by National Center for Advancing Translational Sciences (NCATS).
Rab9 promoter act: activates the Rab9 promoter. Huh7 Rab9 promoter-luciferase reporter, luminescence, 24 h. hit rate 2.8% among 320,000. Potency, µM (series often up to 9.22 µM), for the others: at the top dose activation, negative = inhibition, usual class: activators; also: % of control where 0% means no effect; nearly all actives have a fitted effect of over 60% in size
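Using Huh7 cells stably transfected with Rab9 promoter–luciferase, compounds were incubated 24 h at 37 °C, 5% CO2; luciferase luminescence was read 10 min after reagent addition.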
SMN2 splice up: enhancers of SMN2 splice variant expression; HEK293 SMN2-luciferase splicing reporter, luminescence, 30-36 h; Potency, µM (series often up to 46.1 µM), inactives show at the highest dose activity change, positive = activation, usual class: activators; hit rate 2.8% among 210,000; AID 1458; also: % of control where 0% means no effect; nearly all actives have a fitted effect of over 55% in size
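qHTS luciferase splicing reporter: luminescence rises when SMN2 exon 7 is included in transfected HEK293 cells. Compound exposure lasted 30-36 h at 37C, with 4.5 mM final sodium butyrate as control, followed by a ONE-Glo read.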
FLuc counter: inhibits or activates purified firefly luciferase, miR-21 counter-screen; P08659; purified FLuc, Km substrates, luminescence inhibition; Potency, µM (series often up to 57.5 µM), inactives show top-dose activity change, negative = inhibition, hits mostly inhibitors; hit rate 6.9% among 360,000;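 also: plate controls were vehicle for no effect and reference inhibitor for full effect; nearly all actives have a fitted effect of over 55% in size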
Target sequence (P08659 whole entry, looked up): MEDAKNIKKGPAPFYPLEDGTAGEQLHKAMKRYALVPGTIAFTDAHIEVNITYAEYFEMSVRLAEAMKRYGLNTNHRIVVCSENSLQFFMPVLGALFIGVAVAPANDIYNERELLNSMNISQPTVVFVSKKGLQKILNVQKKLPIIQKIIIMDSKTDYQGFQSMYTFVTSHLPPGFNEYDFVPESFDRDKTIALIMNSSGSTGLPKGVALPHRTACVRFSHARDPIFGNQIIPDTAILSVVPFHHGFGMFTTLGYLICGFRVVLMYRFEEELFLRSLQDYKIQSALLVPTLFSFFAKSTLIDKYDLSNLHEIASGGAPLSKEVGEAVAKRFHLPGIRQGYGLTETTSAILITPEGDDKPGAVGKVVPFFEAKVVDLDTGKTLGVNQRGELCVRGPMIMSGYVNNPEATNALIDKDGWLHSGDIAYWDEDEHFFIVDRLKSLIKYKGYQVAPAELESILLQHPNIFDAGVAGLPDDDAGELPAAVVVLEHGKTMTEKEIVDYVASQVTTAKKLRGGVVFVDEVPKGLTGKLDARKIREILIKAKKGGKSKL
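Biochemical qHTS of compounds, final roughly 60 µM downward over six points, against 10 nM purified firefly luciferase using Km concentrations of substrates (10 uM D-luciferin, 10 uM ATP) in Tris acetate pH 7.5 buffer; luminescence output.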
ELG1 repair inh: ELG1-dependent DNA repair inhibition. AID 504467. hit rate 2.3% among 330,000. HEK293T ELG1-luciferase reporter, luminescence, 16 h; DNA damage induced by 5-fluorouridine. Potency, µM (highest dose often 46.1 µM), for inactives: at the highest dose activity change, negative = inhibition, most hits filed as inhibitors; also: % is scaled to controls: 0 for no effect and ±100 for the full control effect; nearly all actives have a fitted effect of over 55% in size
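Quantitative HTS, concentration-response format. 2,000 cells/well co-treated with 5-fluorouridine and compound, 16 hr in 5% CO2 at 37 °C; ONE-Glo luminescence read after 30 min.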
NPC1 prom act: NPC1 promoter activation; Huh7 NPC1 promoter luciferase reporter, 24 h; Potency, µM (titrated, usually from 9.22 µM), for the others: at the highest dose activation, hits mostly activators; hit rate 2.4% among 320,000; AID 485313; also: % of control where 0% means no effect; nearly all actives have a fitted effect of over 60% in size
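Readout is luciferase luminescence, reflecting NPC1 promoter activation in stably transfected Huh7 cells after 24 h compound exposure at 37 °C in reduced-serum medium with 10% FBS.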
ELG1 genotoxic: inducers of genotoxicity in HEK293T ELG1-luciferase cells; HEK293T ELG1-luciferase reporter, luminescence, 16 h; Potency, µM (titrated, usually from 46 µM), without a hit: at the top dose activity change, positive = activation, usual class: activators; hit rate 1.3% among 330,000; also: % of control where 0% means no effect; nearly all actives have a fitted effect of over 60% in size
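16 hr compound incubation (37 °C, 5% CO2) of HEK293T cells carrying luciferase-tagged ELG1; luciferase then measured by ONE-Glo luminescence after 30 min at RT.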
Numbers without * were called inactive; ? = inconclusive; . = no result shown; [ ] = another dose, or the depositor's remark. Hits are enriched below; roughly 9.2% of the tested compounds scored in any of these assays. Calls follow the shape of the dose curve; as a rule, active = well fitted curve in the direction sought with a large enough effect; inconclusive = small, poorly fitted or top-dose-only effect, or another doubt; inactive = no such curve, though single readings can be large; an effect the other way counts as inactive or inconclusive. Potency is read from the fitted curve at half-maximal effect.

SMILES	Rab9 promoter act	SMN2 splice up	FLuc counter	ELG1 repair inh	NPC1 prom act	ELG1 genotoxic
CCc1nnc2c3ccccc3nc(Nc3cc(C)cc(C)c3)n12	.	-12%	-11%	.	.	.
COc1ccc(NC(=O)CCCn2c(=O)c3cccn3c3cccnc32)cc1Cl	.	.	-2%	.	.	.
CC1=Nc2cc(C(=O)NCc3ccccc3Cl)ccc2Sc2c(C)ccc(C)c21	.	-25%	-4%	.	.	.
CCOc1cc(CNC(=O)c2ccc(NC(=O)c3nsc4ccccc34)cc2)ccc1OC	.	.	3µM*	.	.	.
CN1C(=O)/C(=C2\SC(N)=NC2=O)c2ccccc21	-3%	-24%	2%	-5%	-4%	7%
CC(C)N(C(=S)Nc1ccc(S(=O)(=O)N2CCOCC2)cc1)c1ccccc1	.	.	.	9%	.	3%
COc1cc(/C=C2/C(=O)NN(c3ccc(Cl)cc3)C2=O)cc(OC)c1O	-2%	.	12µM*	5%	0%	0%
COc1ccccc1CNCC(=O)Nc1cc(S(=O)(=O)N2CCCCCC2)ccc1Cl	-3%	.	4%	23µM*	1%	-12%
C/C(=N\NC(=O)c1cc(C(C)C)[nH]n1)c1ccco1	2.5µM*	2.8µM*	12µM*	?	4µM*	?
Cc1ccc(OCc2cc(C(=O)N(C)Cc3cc(C4CC4)n[nH]3)no2)cc1C	1%	.	-17%	16%	-3%	3%
c1ccc(-c2ccc(OCCCn3cncn3)cc2)cc1	22%	-7%	17µM*	?	26%	?
Cc1c2cnn(CC(=O)N3CCN(c4ccc(F)cc4)CC3)c(=O)c2c(C)n1Cc1ccccc1F	.	-2%	-19%	.	.	.
Cc1ccc(N2CC(C)Cn3c2nc2c3c(=O)[nH]c(=O)n2C)cc1C (stereo unspecified)	-4%	.	0%	9.2µM*	0%	0%
CCCCCCNC(=O)CCc1c(C)nc2nc(-c3cc(OC)cc(OC)c3)nn2c1C	.	3%	2%	.	.	.
CCOc1cccc(C(=O)Nc2nccs2)c1	?	?	15µM*	?	?	?
O=c1/c(=C/c2ccc(O)cc2)sc2n1CCCN=2	2.8µM*	.	9.5µM*	?	1%	?
COc1ccc(C(=O)/C(C#N)=N/Nc2ccc([N+](=O)[O-])cc2)cc1	-52%	-69%	-19%	1.3µM*	-37%	-14%
Cc1ccc(NC(=O)c2cc3ccccc3o2)cc1S(=O)(=O)N(C)C	2.5µM*	13µM*	0.85µM*	?	3.2µM*	2.6µM*
CCOC(=O)Cc1csc(NC(=O)c2ccc(NC(C)=O)cc2)n1	1%	16%	?	12%	-4%	2%
CC1(C)N=C(N)N=C(N)N1c1cccc(OCc2cccc([N+](=O)[O-])c2)c1	.	-3%[9.22 µM]	.	.	.	.
COc1ccccc1CNC(=O)C1COc2ccccc2O1 (stereo unspecified)	-6%	?	?	?	15%	18µM*
NC(N)=Nc1ccc(-c2ccc(N=C(N)N)cc2)cc1	.	2%[9.22 µM]	.	.	.	.
CCOC(=O)c1cnc2c(ccc3ccccc32)c1Nc1ccc(OCC)cc1	.	-4%	-7%	.	.	.
Cc1ccc(NC(=O)Nc2cccc(Cl)c2)c(C(=O)O)c1	-5%	-7%	12µM*	3%	18%	8%
O=c1c2c(C(F)(F)F)cc(C(F)(F)F)nc2[nH]n1-c1ccccc1	-10%	2%	-15%	26µM*	9%	-26%
SMILES	Rab9 promoter act	SMN2 splice up	FLuc counter	ELG1 repair inh	NPC1 prom act	ELG1 genotoxic
Cc1cc(Cn2nnc3ccccc32)c(O)c(C(C)(C)C)c1	-3%	.	-1%	17%	-4%	0%
CC(=O)Nc1ccc(C(=O)N/N=C/c2ccccc2OC(=O)c2ccc(Cl)cc2)cc1	1%	-57%	?	?	-1%	-3%
Cc1c(C(=O)NC(=S)NCc2cccnc2)cccc1[N+](=O)[O-]	0%	.	-3%	4%	0%	-5%
O=C(COc1ccc2c(c1)OCO2)Nc1ccc(Cl)cn1	3.5µM*	.	13µM*	?	2µM*	?
COc1cc(/C=N/NC(=O)CSc2n[nH]c(=O)[nH]c2=O)cc(OC)c1O	0%	-19%	4%	7%	-7%	2%
COc1cccc(-c2csc(NC(=O)C3CC3)n2)c1	?	25%	11µM*	?	?	12µM*
Cc1c(/C=N/NC(=O)c2ccc(O)cc2)c2ccccn2c1C(=O)c1ccc(F)cc1	6%	-35%	?	?	5%	-8%
CC1CN(c2nc(-c3ccccc3)nc3ccccc23)CC(C)O1 (stereo unspecified)	-2%	23%	3%	13µM*	-1%	-1%
O=C(Nc1ccc(Br)cn1)c1cccc(C(=O)Nc2ccc(Br)cn2)c1	0.56µM*	.	3µM*	?	2µM*	21µM*
Cc1ccccc1C(=O)O/N=C(\N)Cc1cccs1	?	.	12µM*	?	?	?
CN(Cc1cnn(C)c1)C(=O)C1CCC(=O)N(Cc2ccc(Cl)cc2)C1 (stereo unspecified)	-4%	.	4%	?	0%	-2%
CC1=Nc2ccccc2N=C(NC(=O)CSC(=S)N2CCN(C)CC2)C1c1ccccc1 (stereo unspecified)	-2%	.	4%	-11%	2%	-6%
COc1cccc2cc(-c3nnc(Nc4ccccc4C)s3)c(=O)oc12	.	.	0.34µM*	.	.	.
COc1ccc2nc(NC(=O)c3sc4nc(C)cc(C)c4c3N)sc2c1	?	.	0.12µM*	?	?	?
COc1ccc(CNc2ncnc3c2nc2n3CCCC2)cc1	.	.	-7%	.	.	.
CCOc1ccc(C(=O)NCCCCNC(=O)c2ccc(OCC)cc2)cc1	?	.	?	?	3.5µM*	?
Cc1cc2ncn(C(=O)N3CCC(C)CC3)c2cc1C	?	16µM*	?	?	23%	12%
COc1ccc(-c2nc(CSCC(=O)N3CCN(c4ccccc4)CC3)c(C)o2)cc1	.	-9%	-18%	.	.	.
COc1ccccc1Nc1nc2ccccc2n2cnnc12	0%	.	?	0%	10%	-1%
CCc1cc2c(=O)c(-c3ccc4c(c3)OCCO4)coc2c(CN2CCCCC2C)c1O (stereo unspecified)	21%	.	6.7µM*	6%	7%	12%
COc1cccc(CNC(=O)COC(=O)c2c(C)nn(-c3ccccc3)c2Cl)c1	1%	.	0%	23µM*	0%	-3%
C=CCn1cccc(C(=O)Nc2cc(OC)cc(OC)c2)c1=O	26%	19%	?	11%	5%	5%
O=C(NCCCn1ccnc1)/C(=C/c1ccc(Cl)cc1)NC(=O)c1ccccc1	1%	.	1%	1%	-3%	-4%
Cc1ccc(-c2nnc(Nc3ccc4c(c3)OCO4)c3ccccc23)cc1S(=O)(=O)NCCO	16%	-16%[1.84 µM]	15µM*	?	0%	-1%
